Vc quorum ag: inducers of Vibrio cholerae quorum light production without autoinducers, primary screen, BH1578 luxS cqsA deficient, single point. V. cholerae BH1578 lux reporter, luminescence, 6 h. activation, % at 18.7 µM. 0.16% of 350,000 active. AID 588436, 2011; in the data active = activation mostly above about 9.7%, no sharp cut-off
Mtb UGM inh: M. tuberculosis UGM enzyme inhibitors, primary screen, biochemical, fluorescence polarization, single point; inhibition, % at 10 µM; 0.06% of 320,000 active; UDP-galactopyranose mutase (Mycobacterium tuberculosis (strain ATCC 25618 / H37Rv)), …; purified UGM, fluorescence polarization probe displacement; in the data active = inhibition above about 10%, passing the limit was not always enough
Target sequence (P9WIQ1 whole entry, looked up): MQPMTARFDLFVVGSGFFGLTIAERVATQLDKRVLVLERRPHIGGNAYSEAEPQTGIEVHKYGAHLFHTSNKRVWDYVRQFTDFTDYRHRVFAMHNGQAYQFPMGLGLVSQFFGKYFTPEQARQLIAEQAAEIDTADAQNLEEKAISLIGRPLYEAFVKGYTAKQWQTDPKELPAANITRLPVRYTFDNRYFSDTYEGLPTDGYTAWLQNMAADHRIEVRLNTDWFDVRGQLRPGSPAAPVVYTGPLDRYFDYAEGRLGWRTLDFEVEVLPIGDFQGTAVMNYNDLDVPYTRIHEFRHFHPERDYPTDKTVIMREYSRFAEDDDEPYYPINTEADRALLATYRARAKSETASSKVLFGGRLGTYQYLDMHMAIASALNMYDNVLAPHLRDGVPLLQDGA
Mtb bLac sens: beta-lactam sensitization of Mtb H37Rv, H37Rv | M. tuberculosis H37Rv growth with meropenem, percent inhibition | inhibition, % at 25 µM | 0.27% of 330,000 active | AID 434955, 2010; call rule not given here;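 also: growth measured after seven days incubation then overnight dye step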
PrP 5UTR inh: inhibition of PrP 5' UTR reporter expression. cell-based PrP 5' UTR mRNA reporter, plate reader. inhibition, % (concentration not given with the values). 0.35% of 340,000 active. AID 488862, 2010; in the data active = inhibition above about 52%
Rv3671c protease: Rv3671c serine protease inhibitors, primary screen, biochemical, fluorescence polarization, M. tuberculosis H37Rv. inhibition, % at 5.96 µM. AID 2606, 2010. P9WHR9. 0.048% of 320,000 active; in the data active = inhibition above about 38%;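 also: extracellular domain of Rv3671c used as enzyme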
FadD28 FP inh: inhibitors of FadD28 bisubstrate probe binding, primary screen, biochemical, fluorescence polarization, single point; Mycobacterium tuberculosis FadD28 fatty-acid-AMP ligase; inhibition, % at 12.5 µM; 0.22% of 360,000 active; AID 588549, 2011; in the data active = inhibition above about 8.5%, passing the limit was not always enough
Numbers stand for hits; – = inactive; ? = inconclusive; · = no result shown; + = active, no number. Shown are actives, neighbours in structure and some others; about 0.76% of the full set was active somewhere.

SMILES | Vc quorum ag | Mtb UGM inh | Mtb bLac sens | PrP 5UTR inh | Rv3671c protease | FadD28 FP inh
O=C(O)c1cccc(NN=C2c3ccccc3-c3ccccc32)c1 | – | · | · | – | · | 13.3
Cc1ccc(-c2c(C(=O)O)c(C(=O)O)c3n2CSC3)cc1 | – | – | – | – | – | –
COC(=O)Cc1ccc(OC2(C)CCN(Cc3csc4ccccc34)C2)cc1 (stereo not drawn) | – | · | · | · | · | –
CC1=C(C#N)C(=O)NC(=O)/C1=C\c1ccc(-c2cc(C)c(C)cc2[N+](=O)[O-])o1 | – | · | · | – | · | 14.7
COc1cc([C@H]2c3[nH]c4ccccc4c3C[C@H]3C(=O)N4[C@@H](c5cc(OC)c(OC)c(OC)c5)c5[nH]c6ccccc6c5C[C@H]4C(=O)N23)cc(OC)c1OC | – | – | – | – | – | –
O=C(CSc1nnc2n1CCCN2)c1ccc([N+](=O)[O-])cc1 | – | – | – | – | – | –
CCC(=O)c1cccc(-c2ccccc2)c1CC | – | · | · | – | · | ?
COc1cc(/C=N/NC(N)=S)ccc1OC(=O)c1ccc(C)cc1 | – | – | · | – | – | –
C[C@@H]1CN([C@H](C)CO)C(=O)c2cc(C3=CCCCC3)cnc2O[C@@H]1CN(C)Cc1ccccc1C(=O)O | – | · | · | · | · | –
NNC(=S)Nc1cccc(-c2n[nH]c(=S)o2)c1 | – | – | – | – | – | 9.5
C/C(=N\Nc1ncc(Cl)cc1Cl)c1ccccn1 | – | · | · | 77.8 | · | –
O=C(c1cc(C2CC2)on1)N1CCN(c2ccc(F)cc2)CC1 | – | – | – | – | – | –
COc1ccc(CN=Cc2c(C(=O)O)[nH]c3ccccc23)cc1 | – | – | – | – | – | –
CCOc1ccc(Br)cc1C(=O)N/N=C/c1c[nH]c2ccccc12 | – | – | – | – | – | –
O=C(Nc1sc(-c2ccccc2)cc1C(=O)O)c1ccccc1 | – | – | – | – | – | 18.9
O=c1c([N+](=O)[O-])c(N2CCCCC2)c2ccccc2n1-c1ccccc1 | + | – | – | – | – | –
Cc1nc(N)sc1C(=O)N/N=C/c1ccccc1[N+](=O)[O-] | – | – | – | · | – | –
CCN1C(=O)c2cccc3c(N)ccc(c23)C1=O | – | 36.8 | – | – | – | –
CC1(C(=O)Nc2ccc3nc[nH]c3c2)CCN1C(=O)c1ccccc1CCc1ccccc1 (stereo not drawn) | – | · | · | · | · | –
O=C(N/N=C/c1cccs1)c1n[nH]c2c1CCCC2 | – | – | – | – | – | –
CCC(=O)N1CCN(c2ccc(NC(=S)NC(=O)c3cccc([N+](=O)[O-])c3)cc2)CC1 | 33.3 | – | – | – | – | –
CCOc1ccccc1C(=O)Nc1nnc(Cc2ccc(OC)c(OC)c2)s1 | – | – | – | – | – | –
C=CCOc1ccc(Br)cc1CNCC | – | – | – | – | – | –
O=C(O)c1[nH]c2ccccc2c1C(c1cc(Cl)cc([N+](=O)[O-])c1O)c1c(C(=O)O)[nH]c2ccccc12 | – | – | – | – | – | 56.2
O=C(O)c1cccc(N/N=C/c2cc(Br)cc(Br)c2O)c1 | – | – | – | – | – | 27.5
SMILES | Vc quorum ag | Mtb UGM inh | Mtb bLac sens | PrP 5UTR inh | Rv3671c protease | FadD28 FP inh
Nc1ccc2ccc3cccc[n+]3c2c1 | – | 62.5 | – | – | – | –
CCC12CN3CC(CC)(CN(C1)C3c1cccnc1)C2=O (stereo not drawn) | 16.7 | – | – | – | – | –
CN(C(=O)COC(=O)c1ccccc1Cc1ccccc1)C1CCS(=O)(=O)C1 (stereo not drawn) | – | – | – | – | – | –
CCOc1ccc(NC(=O)CCN2CCN(C)CC2)cc1 | – | – | – | – | – | –
CCSc1ccc2c(c1)N(CCCN1CCN(C)CC1)c1ccccc1S2 | – | – | – | – | – | –
CCOC(=O)Cn1c(=O)c2c(nc3n2CCCCN3c2ccc(C)cc2)n(C)c1=O | – | – | – | – | – | –
CC(=O)NS(=O)(=O)c1ccc(N=c2ssc3c2-c2ccc(C)cc2NC3(C)C)cc1 | – | – | – | – | – | 14.3
COc1cc(/C=N/NC(N)=S)ccc1OCc1ccc(C)cc1 | – | – | – | – | – | 15.8
O=C(NC(=S)NCc1nc2ccccc2[nH]1)c1ccccc1F | – | – | – | – | – | 8.9
C#CCSc1nnnn1-c1ccc(OCC)cc1 | 607 | – | – | – | – | –
COC(=O)c1ccc(NC(=O)CSc2nnc(CNc3ccc(F)cc3)n2C)cc1 | – | – | – | – | – | –
COc1cccc2c1C(=O)c1c(O)c3c(c(O)c1C2=O)C[C@@](O)(C(=O)CO)C[C@@H]3OC1CC(N)C(O)C(C)O1 (stereo partly drawn) | – | · | · | – | · | 52.8
Cc1cc(=O)oc2cc(NC(=O)C(CCCN=C(N)N)NC(=O)OCc3ccccc3)ccc12 (stereo not drawn) | – | – | – | – | · | –
Cc1c(Br)c(=O)oc2c(Br)c(O)c(O)cc12 | – | – | – | – | – | 13.3
O=C(O)c1cc(N/N=C/C(Cl)=C/c2ccccc2)ccc1Cl | – | – | – | – | – | 18.9
CCOC(=O)N1CCN(S(=O)(=O)c2ccc(C(=O)NNc3nc4ccc(Cl)cc4s3)cc2)CC1 | – | – | – | – | – | 11.7
COc1cc(NCCCC(C)N)c2ncccc2c1 (stereo not drawn) | – | · | · | – | · | 8.7
COc1ccc(CNC(=O)C2CCC(=O)N(C3CCCCCC3)C2)c(OC)c1 (stereo not drawn) | – | · | · | · | · | –
O=C(O)c1[nH]c2ccccc2c1C(c1ccccc1)c1c(C(=O)O)[nH]c2ccccc12 | – | – | – | – | – | 22.1
Cc1cc(C)c(S(=O)(=O)n2c([N+](=O)[O-])cnc2C)cc1C | – | 10.0 | – | – | – | –
COc1ccc(C(=O)N2CCN(c3ccc([N+](=O)[O-])c(NCCc4ccc(OC)c(OC)c4)c3)CC2)cc1 | – | – | ? | – | – | –
Cc1ccc(S(=O)(=O)n2c([N+](=O)[O-])cnc2C)cc1C | – | – | – | – | – | –
O=C(Nc1ccccc1O)N1c2ccccc2Sc2ccccc21 | – | – | – | – | – | –
COc1ccc(OC)c(N2C(=O)NC(=O)/C(=C\c3ccc([N+](=O)[O-])s3)C2=O)c1 | – | – | – | – | – | 23.4
Cn1c(=O)c2sccc2n2c(CCCC(=O)N3CCN(c4ccccn4)CC3)nnc12 | – | – | – | – | – | –
CCOC(=O)CSC1=C(C#N)C(c2ccc(Cl)cc2)CC(=O)N1 (stereo not drawn) | – | – | – | – | – | –
O=C(Nc1ccncc1)c1cc2ccccc2cc1O | – | – | – | – | – | –
N#Cc1ccccc1NC(=O)c1cc(=O)c2ccccc2o1 | – | – | – | – | – | 12.3
CC(=O)Nc1ccc(NC(=O)CN(C)CC(=O)Nc2ccccc2Br)cc1 | – | – | – | – | – | –
O=C(O)c1cc(NN=C2c3ccccc3-c3ccccc32)ccc1Cl | – | – | – | – | – | 14.8

Assay outcomes deposited in PubChem by several laboratories.
